These results are taken from PubChem BioAssay (Tox21).

The structures appear in SMILES notation. Records with an inconclusive call do not appear. Values without a mark were called inactive. Active and inactive are the calls of the source. Unless noted, calls follow the shape of the dose curve; as a rule, active = well fitted curve in the direction sought with a large enough effect in the repeat runs; inconclusive = weak or mixed curves; inactive = no such curve, though single readings can be large; an effect the other way counts as inactive or inconclusive.

A short description of experiment [1]: qHTS assay to identify aromatase inhibitors - cell viability counter screen (AID 743084;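 also: cells stimulated with testosterone during compound exposure; nearly all actives have a fitted effect of over 55% in size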; also: potency is read from the fitted curve at half-maximal effect). (In qHTS, concentration-response curves come from the screen itself.)
For experiment [2], the target named is Aryl hydrocarbon receptor (Homo sapiens) (UniProt P35869). The experiment can be described thus: qHTS assay to identify small molecule that activate the aryl hydrocarbon receptor (AhR) signaling pathway (AID 743085).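 Also: HG2L7.5c1 human HepG2 liver cells with stably integrated DRE-driven firefly reporter; series mostly up to about 70 µM; nearly all actives have a fitted effect of over 15% in size.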 A digest of the protocol:
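Cell line HG2L7.5c1 (human hepatoma, 20× DRE-luc). Plated, 5 h 37C, compound/DMSO added, 24 h 37C. CellTiter-Fluor 30 min 37C → fluorescence; then ONE-Glo 30 min RT → luminescence.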

Experiment [3] can be described thus: qHTS assay to identify small molecule that activate the aryl hydrocarbon receptor (AhR) signaling pathway - cell viability counter screen (AID 743086). Also: nearly all actives have a fitted effect of over 45% in size. Also: potency is read from the fitted curve at half-maximal effect. A digest of the protocol:
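HepG2-AhR-luc (HG2L7.5c1) cells, 4000/well, treated 24 h at 37 C with compound; viability measured as CellTiter-Fluor fluorescence after 30 min in the same wells as the luciferase read.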

The target in experiment [4] is Peroxisome proliferator-activated receptor gamma (Homo sapiens) (UniProt P37231). Kind of experiment: qHTS assay to identify small molecule agonists of the peroxisome proliferator-activated receptor gamma (PPARg) signaling pathway (AID 743094; active = well fitted activation curve with a large enough effect in the signal ratio in the repeat runs, not every such curve was filed as active; the % refers to the signal ratio). A digest of the protocol: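 Cells from the PPARg UAS-bla HEK293H line are plated and incubated 5 h at 37C. Compounds in DMSO are pinned in and left 17 h at 37C. LiveBLAzer B/G substrate is then added for 1 h at room temperature before fluorescence is measured.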
Peroxisome proliferator-activated receptor gamma (Homo sapiens), sequence (P37231 whole entry, looked up): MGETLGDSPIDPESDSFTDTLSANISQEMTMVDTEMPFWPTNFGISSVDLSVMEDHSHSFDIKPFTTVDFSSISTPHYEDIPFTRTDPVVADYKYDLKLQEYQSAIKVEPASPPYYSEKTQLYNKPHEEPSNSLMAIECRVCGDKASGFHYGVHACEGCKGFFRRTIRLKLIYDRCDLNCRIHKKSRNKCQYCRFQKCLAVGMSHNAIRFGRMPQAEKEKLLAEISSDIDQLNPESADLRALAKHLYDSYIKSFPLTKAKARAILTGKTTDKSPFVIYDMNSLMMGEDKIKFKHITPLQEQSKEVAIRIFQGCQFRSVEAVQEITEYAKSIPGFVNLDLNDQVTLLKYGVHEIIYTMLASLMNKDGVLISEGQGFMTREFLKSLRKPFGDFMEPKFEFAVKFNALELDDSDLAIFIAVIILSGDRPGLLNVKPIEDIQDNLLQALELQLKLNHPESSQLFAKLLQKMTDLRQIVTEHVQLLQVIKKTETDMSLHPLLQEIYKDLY

The nature of experiment [5]: qHTS assay to identify small molecule phospholipidosis (PLD) inducers (AID 1259344; active = well fitted curve in the direction sought with a large enough effect; an effect the other way counts as inactive or inconclusive). A digest of the protocol:
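Image-based: LipidTOX Red pit count/intensity per well and per cell; HepG2, 24 h compound at 37 C, PFA fixation, Hoechst counterstain.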

Experiment [6] has as its target Nuclear receptor subfamily 1 group I member 2 (Rattus norvegicus) (UniProt Q9R1A7). Kind of experiment: Rat pregnane X receptor (rPXR) activation by small molecules, qHTS assay (AID 1346983). Also: nearly all actives have a fitted effect of over 20% in size. Conditions: rPXR luciferase reporter cells, One-Glo luminescence, 24 h; max activation: active compounds read high. A digest of the protocol: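 Cell-based rPXR activation assay: rPXR cells, 2,000 per well, rested 5hr at 37 C, then exposed to compounds in DMSO for 24 hr at 37 C. Luciferase activity read by One-Glo luminescence after 30 min at room temperature.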

Experiment [7] concerns the target Nuclear receptor subfamily 1 group I member 2 (Homo sapiens) (UniProt O75469). Kind of experiment: CYP3A4 induction through human pregnane X receptor (PXR) by small molecules, qHTS assay (AID 1346984). Also: nearly all actives have a fitted effect of over 40% in size. A digest of the protocol:
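Quantitative HTS in DPX-2 cells, i.e. HepG2 transfected with PXR response element and CYP3A4-promoter luciferase. Compounds in DMSO incubated 24hr at 37C; then P450-Glo CYP3A4 substrate, 3uM final, 3hr; One-Glo luminescence.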

Experiment [8] shares this target. The experiment can be described thus: Human pregnane X receptor (PXR) activation by small molecules, qHTS assay (AID 1346985). Also: nearly all actives have a fitted effect of over 40% in size. A digest of the protocol:
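DPX-2 cells (HepG2 co-transfected with a PXR response element and a CYP3A4-promoter luciferase construct) were seeded at 2,000 per well, rested 5 hr at 37C, then exposed to DMSO-dissolved compounds for 24 hr. Activation was read as luciferase luminescence.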
% is scaled to controls: 0 for no effect and ±100 for the full control effect.

Aryl hydrocarbon receptor (Homo sapiens), sequence (P35869 whole entry, looked up): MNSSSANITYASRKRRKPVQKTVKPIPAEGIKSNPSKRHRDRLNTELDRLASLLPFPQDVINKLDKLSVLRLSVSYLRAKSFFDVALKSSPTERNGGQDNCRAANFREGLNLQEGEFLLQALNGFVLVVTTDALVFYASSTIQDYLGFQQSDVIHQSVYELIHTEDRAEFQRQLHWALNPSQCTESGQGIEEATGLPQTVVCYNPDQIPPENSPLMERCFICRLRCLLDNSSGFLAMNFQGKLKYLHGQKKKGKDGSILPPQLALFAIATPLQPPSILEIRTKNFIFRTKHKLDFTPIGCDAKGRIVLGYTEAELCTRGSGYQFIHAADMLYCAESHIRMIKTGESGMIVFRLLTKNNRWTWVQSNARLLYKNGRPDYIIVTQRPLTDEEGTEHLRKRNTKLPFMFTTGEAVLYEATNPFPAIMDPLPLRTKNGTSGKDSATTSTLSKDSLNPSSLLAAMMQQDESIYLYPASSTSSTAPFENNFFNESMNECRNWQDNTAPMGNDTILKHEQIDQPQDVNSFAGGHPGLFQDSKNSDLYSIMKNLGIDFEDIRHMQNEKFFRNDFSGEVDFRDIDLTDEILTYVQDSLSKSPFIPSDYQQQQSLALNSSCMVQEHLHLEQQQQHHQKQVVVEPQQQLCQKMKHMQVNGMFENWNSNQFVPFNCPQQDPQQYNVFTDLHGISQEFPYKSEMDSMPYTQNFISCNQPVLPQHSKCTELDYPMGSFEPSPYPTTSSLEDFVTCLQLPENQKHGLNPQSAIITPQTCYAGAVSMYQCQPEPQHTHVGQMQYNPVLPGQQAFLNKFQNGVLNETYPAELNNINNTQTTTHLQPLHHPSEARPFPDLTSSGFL
Nuclear receptor subfamily 1 group I member 2 (Rattus norvegicus), sequence (Q9R1A7 whole entry, looked up): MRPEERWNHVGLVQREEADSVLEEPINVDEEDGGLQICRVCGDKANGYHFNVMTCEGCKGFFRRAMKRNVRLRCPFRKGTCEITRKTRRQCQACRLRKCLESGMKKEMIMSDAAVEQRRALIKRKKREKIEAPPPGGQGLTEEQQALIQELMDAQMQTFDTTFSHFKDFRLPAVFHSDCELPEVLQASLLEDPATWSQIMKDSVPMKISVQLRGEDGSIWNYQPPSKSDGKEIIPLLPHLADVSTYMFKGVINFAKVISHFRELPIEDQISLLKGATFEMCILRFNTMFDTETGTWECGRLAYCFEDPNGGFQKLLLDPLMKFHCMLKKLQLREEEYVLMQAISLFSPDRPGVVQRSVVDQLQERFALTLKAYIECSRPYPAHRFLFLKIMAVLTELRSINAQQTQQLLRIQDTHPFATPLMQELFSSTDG

For `O=C(O)CCC/C=C\C[C@@H]1[C@@H](/C=C/[C@@H](O)COc2cccc(Cl)c2)[C@H](O)C[C@@H]1O`, the Potency entry in experiment [1], in experiment [2], in experiment [3], in experiment [4], in experiment [5] and in experiment [7] was “inactive” in each case. In addition, in experiment [8], the Potency entry was “inactive”. In addition, the max activation in experiment [6] is -0.0632%.

`CO[C@@]1(NC(=O)C2SC(=C(C(N)=O)C(=O)O)S2)C(=O)N2C(C(=O)O)=C(CSc3nnnn3C)CS[C@@H]21` (some centres not stated): the Potency result in experiment [1], in experiment [2], in experiment [3], in experiment [4], in experiment [5] and in experiment [7] was “inactive” throughout. Moreover, the Potency result in experiment [8] is “inactive”. Moreover, the max activation in experiment [6] is -1.7%.

In the case of `CCCc1ccc(C(=O)O)cc1`, the Potency entry in experiment [1], in experiment [2], in experiment [3], in experiment [4], in experiment [5] and in experiment [7] was “inactive” throughout. Moreover, the Potency entry in experiment [8] was “inactive”. The max activation in experiment [6] is -2.43%.

In the case of `O=P(O)(O)OC[C@H](O)CO`, the Potency entry in experiment [1], in experiment [2], in experiment [3], in experiment [4], in experiment [5] and in experiment [7] was “inactive” throughout. In experiment [8], the Potency entry was “inactive”. Besides, the max activation in experiment [6] is -3.61%.

Take `COC(=O)CC[C@H](N)C(=O)O`: the Potency entry in experiment [1], in experiment [2], in experiment [3], in experiment [4], in experiment [5] and in experiment [7] was “inactive” throughout. Besides, in experiment [8], the Potency entry is “inactive”. In addition, in experiment [6], the max activation was -5.81%.

On to `CN1CCC(OC(=O)C(Oc2ccc(Cl)cc2)Oc2ccc(Cl)cc2)CC1`, for which the Potency result in experiment [1], in experiment [2], in experiment [3], in experiment [4], in experiment [5] and in experiment [7] was “inactive” in each case. Moreover, the Potency result in experiment [8] is “inactive”. For the same compound, the max activation in experiment [6] was -4.17%.

For `C[C@]12CC[C@@H]3c4ccc(O)cc4CC[C@H]3[C@@H]1CC[C@@H]2OP(=O)(O)O`, the Potency result in experiment [1], in experiment [2], in experiment [3], in experiment [4], in experiment [5] and in experiment [7] was “inactive” throughout. In experiment [8], the Potency entry is “inactive”. Further, the max activation in experiment [6] is 0.522%.

Regarding `CS(=O)(=O)c1ccc(C2=C(c3ccccc3)C(=O)OC2)cc1`, the Potency result in experiment [1], in experiment [2], in experiment [3], in experiment [4], in experiment [5] and in experiment [7] was “inactive” each time. In experiment [8], the Potency entry was “inactive”. Moreover, the max activation in experiment [6] was -0.681%.

With `CN[C@@H]1[C@H](O[C@H]2[C@H](O[C@H]3[C@H](O)[C@@H](O)[C@H](N=C(N)N)[C@@H](O)[C@@H]3N=C(N)N)O[C@@H](C)[C@]2(O)C=O)O[C@@H](CO)[C@H](O)[C@H]1O`, the Potency entry in experiment [1], in experiment [2], in experiment [3], in experiment [4], in experiment [5] and in experiment [7] was “inactive” throughout. Moreover, the Potency result in experiment [8] was “inactive”. In addition, in experiment [6], the max activation is -1.83%.

Consider `O=C(O)CO.[NH2-].[NH2-].[Pt+2]`, for which the Potency result in experiment [1], in experiment [2], in experiment [3], in experiment [4], in experiment [5] and in experiment [7] was “inactive” each time. In addition, the Potency result in experiment [8] is “inactive”. Moreover, in experiment [6], the max activation is -2.14%.

Turning to `C[C@H](N)C(=O)N[C@@H](C)P(=O)(O)O`, the Potency entry in experiment [1], in experiment [2], in experiment [3], in experiment [4], in experiment [5] and in experiment [7] was “inactive” throughout. Besides, the Potency result in experiment [8] was “inactive”. In addition, the max activation in experiment [6] is -2.51%.

Turning to `Cc1cccc(C)c1NC(=O)NC1=CCCN1C`, the Potency result in experiment [1], in experiment [2], in experiment [3], in experiment [4], in experiment [5] and in experiment [7] was “inactive” in each case. Besides, the Potency result in experiment [8] is “inactive”. Also, in experiment [6], the max activation was -2.14%.

Turning to `CS(=O)(=O)OCC(O)C(O)COS(C)(=O)=O` (configuration not stated), the Potency result in experiment [1], in experiment [2], in experiment [3], in experiment [4], in experiment [5] and in experiment [7] was “inactive” in each case. Further, the Potency entry in experiment [8] is “inactive”. Moreover, the max activation in experiment [6] was -4.2%.

With `CC(O)CN(C)C` (configuration not stated), the Potency result in experiment [1], in experiment [2], in experiment [3], in experiment [4], in experiment [5] and in experiment [7] was “inactive” each time. The Potency result in experiment [8] is “inactive”. Further, the max activation in experiment [6] is -0.0612%.

With `Cc1cc(-c2ccc(N=Nc3c(S(=O)(=O)O)cc4cc(S(=O)(=O)O)cc(N)c4c3O)c(C)c2)ccc1N=Nc1c(S(=O)(=O)O)cc2cc(S(=O)(=O)O)cc(N)c2c1O`, the Potency in experiment [1] is 13.3 µM (active); in experiment [3] it was 15 µM (active). In addition, the Potency result in experiment [2], in experiment [4], in experiment [5], in experiment [7] and in experiment [8] was “inactive” each time. Further, the max activation in experiment [6] was -20.2%.

Take `CCN(CC)CCOc1ccccc1OC`: the Potency entry in experiment [1], in experiment [2], in experiment [3], in experiment [4], in experiment [5] and in experiment [7] was “inactive” each time. Further, the Potency result in experiment [8] is “inactive”. Besides, the max activation in experiment [6] was -0.861%.

Consider `CC(C)[C@H](N)C(=O)OCC(CO)OCn1cnc2c(=O)[nH]c(N)nc21` (some centres not stated), for which the Potency result in experiment [1], in experiment [2], in experiment [3], in experiment [4], in experiment [5] and in experiment [7] was “inactive” throughout. The Potency result in experiment [8] is “inactive”. In experiment [6], the max activation was -3.1%.

As to `CC(C)NCC(O)COc1ccccc1-n1cccc1` (configuration not stated), the Potency result in experiment [1], in experiment [2], in experiment [3], in experiment [4], in experiment [5] and in experiment [7] was “inactive” each time. The Potency result in experiment [8] was “inactive”. The max activation in experiment [6] was 1.86%.

Consider `CC(C)[C@@H](C)/C=C/[C@@H](C)[C@H]1CC[C@H]2/C(=C/C=C3\C[C@@H](O)CC[C@@H]3C)CCC[C@]12C`, for which the Potency result in experiment [1], in experiment [2], in experiment [3], in experiment [4], in experiment [5] and in experiment [7] was “inactive” throughout. In addition, the Potency result in experiment [8] was “inactive”. For the same compound, in experiment [6], the max activation was -0.157%.
